High-throughput results: PubChem, National Center for Advancing Translational Sciences (NCATS)
The list is not random: actives were taken first. Their share in the collection is about 19%.
KB-3-1 tox – qHTS assay for MDR1-selective chemotherapeutics: Primary screen using the parental adenocarcinoma cell KB-3-1. KB-3-1 viability, CellTiter-Glo ATP luminescence, 72 h. Potency, µM (series often up to 46.1 µM), most hits filed as cytotoxic. hit rate 1.4% among 400,000. AID 1347075, 2019; further: nearly all actives have a fitted effect of over 60% in size
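KB-3-1 parental drug-naive adenocarcinoma cells in DMEM/10% FBS, incubated 72 h at 37 C with pin-transferred compounds across a concentration series. Viability by CellTiter-Glo luminescence; concentration-response curves fitted after normalization.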
DT40 TDP1 CPT – qHTS for Inhibitors of human tyrosyl-DNA phosphodiesterase 1 (TDP1): qHTS in cells in presence of CPT; chicken DT40 Tdp1-/-;hTDP1 cells + 20 nM CPT, ATP luminescence, 48 h; Potency, µM (top dose mostly 46.2 µM), hits mostly inhibitors; hit rate 12% among 420,000; further: nearly all actives have a fitted effect of over 55% in size
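Cell growth measured by CellTiter-Glo luminescence after a minimum 48 h, 37 C compound exposure with 20 nM CPT in Tdp1-knockout DT40 cells stably expressing hTDP1, seeded 400/well; qHTS titration format.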
HT1080 IDH1KD tx – qHTS for induction of synthetic lethality in tumor cells producing 2HG: qHTS for the HT-1080-IDH1KD cell line; HT-1080 IDH1 knockdown viability, ATP luminescence, 48 h; Potency, µM (top dose mostly 46.1 µM), actives largely listed as cytotoxic; hit rate 2% among 360,000; AID 686971, 2013
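CellTiter-Glo luminescence after 48 h compound exposure at 37 degrees C of IDH1-knockdown HT-1080 cells in 5% FBS RPMI. %Activity scaled between DMSO wells and cell-free media wells, with curves fitted and assigned curve classes.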
HT1080NT lethal – qHTS for induction of synthetic lethality in tumor cells producing 2HG: qHTS for the HT-1080-NT fibrosarcoma cell line; AID 686970, 2013; HT-1080-NT fibrosarcoma viability, CellTiter-Glo ATP luminescence, 48 h; hit rate 1.6% among 360,000; Potency, µM (titrated, usually from 46.1 µM), actives largely listed as cytotoxic;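 further: NT is the 2HG producing partner of a matched IDH1 knockdown line; nearly all actives have a fitted effect of over 55% in size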
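HT-1080-NT; 750 cells/well; 5% FBS RPMI; 48 h compound, 37 degrees C; CellTiter-Glo luminescence; curve fitting and curve-class assignment.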
TDP1 cell noCPT – qHTS for Inhibitors of human tyrosyl-DNA phosphodiesterase 1 (TDP1): qHTS in cells in absence of CPT; DT40 Tdp1-/- hTDP1 cells, no CPT, ATP luminescence, 48 h; Potency, µM (titrated, usually from 46.2 µM), hits mostly inhibitors; AID 686978, 2013; hit rate 15% among 420,000; further: nearly all actives have a fitted effect of over 55% in size
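No-CPT arm: Tdp1-/-;hTDP1 DT40 cells (400/well) plus compounds, incubated ≥48 hr at 37 °C. Readout CellTiter-Glo luminescence.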
KB-V1 MDR tox – qHTS assay for MDR1-selective chemotherapeutics: Primary screen using the drug-selected MDR subline cells KB-V1; KB-V1 MDR cells viability, CellTiter-Glo, 72 h; Potency, µM (doses to about 46.1 µM), actives largely listed as cytotoxic; hit rate 3.4% among 400,000; further: nearly all actives have a fitted effect of over 60% in size
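Cytotoxicity via CellTiter-Glo luminescence after 72 h compound exposure at 37 degrees C. Cells: drug-selected KB-V1 line, DMEM phenol-red free plus 10% FBS. Compounds tested at multiple concentrations; normalized data fitted to concentration-effect curves.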
A number is an active result; n = inactive; u = inconclusive; x = no result given. The call rests on the fitted dose curve; in most records, active means well fitted curve in the direction sought with a large enough effect; inconclusive means small, poorly fitted or top-dose-only effect, or another doubt; inactive means no such curve, though single readings can be large; an effect the other way counts as inactive or inconclusive.

SMILES | KB-3-1 tox | DT40 TDP1 CPT | HT1080 IDH1KD tx | HT1080NT lethal | TDP1 cell noCPT | KB-V1 MDR tox
CCOc1ccc(C(=O)NCc2ccncc2)cc1OCC | n | n | n | n | n | n
COc1ccc(-c2c(C)nn3c(-c4ccccc4)cc(-c4ccccc4)nc23)cc1OC | n | n | x | x | u | n
COc1ccc(S(=O)(=O)N2CCN(CCOc3ccccc3Cl)CC2)cc1OC | n | 23µM | n | n | u | u
Cc1ccc(C)c(Cn2c(=O)n(CCCC(=O)NCc3ccc4c(c3)OCO4)c(=O)c3sccc32)c1 | x | u | x | x | 15µM | x
O=C(COc1ccc(F)cc1)Nc1ccc2nc(SCC(=O)N3CCOCC3)sc2c1 | x | 10.3µM | x | x | 11.6µM | x
Cc1ccccc1OCC(=O)N/N=C/c1ccc(Sc2nc3ccccc3s2)o1 | u | u | u | n | 16.4µM | u
COc1ccc(NC(=O)CSc2nc3[nH]ncc3c(=O)[nH]2)cc1OC | n | n | n | n | n | n
CCOC(=O)C1(CCOc2ccccc2)CCN(Cc2ccncc2)CC1 | n | u | n | n | 26µM | u
O=c1c2c3c(sc2nc2n1CCCC2)CCC3 | n | n | n | n | n | n
CN(C)Cc1ccccc1Sc1cccc2ccccc12 | n | u | n | u | u | u
CCOC(=O)N1c2ccccc2Sc2ccccc21 | n | n | n | n | u | n
CC(CN1CC(=O)NC(=O)C1)N1CC(=O)NC(=O)C1 (stereo unspecified) | u | u | n | n | u | n
N=c1c2c(n(Cc3ccccc3)c3c1CCC3)CCC2 | u | 1.6µM | u | u | 0.58µM | n
CC(C)c1ccc(N2CC(C)(C)C2=O)cc1 | n | n | n | n | n | n
C/C(=N\NC(=O)COc1ccccc1-c1ccccc1)c1ccc(O)cc1O | u | 20.6µM | u | n | u | u
CC(C(=O)NC1C=CS(=O)(=O)C1)N1C(=O)/C(=C\c2ccccc2)SC1=S (stereo unspecified) | n | u | n | n | u | u
O=C(CCCN1C(=O)/C(=C\c2cccs2)SC1=S)Nc1ccc(O)cc1 | n | 26µM | n | n | u | n
COc1ccc(N2CCN(C(=O)CN(C3CCCCC3)S(C)(=O)=O)CC2)cc1 | n | n | n | n | n | u
O=c1[nH]c(=O)n(Cc2ccco2)c2c1C(C(F)(F)F)(C(F)(F)F)N=C(CCc1ccccc1)N2 | n | 17.8µM | 10µM | u | u | n
O=[N+]([O-])c1cc(-c2nnc(N3CCOCC3)c3ccccc23)ccc1N1CCOCC1 | n | u | n | n | u | n
Cc1noc(C)c1S(=O)(=O)Nc1ccc(C(=O)N2CCN(c3ccc(Cl)cc3)CC2)cc1 | n | u | n | n | 16µM | n
CC(C)(C)c1ccccc1NC(=O)c1cnn2c(C(F)F)cc(-c3ccccc3)nc12 | n | n | x | x | n | n
CC(Cc1cccs1)NC(=O)Nc1ccc([N+](=O)[O-])cc1 (stereo unspecified) | n | u | n | n | 16µM | n
COc1ccc(C(C(=O)NCC2CCCO2)N(C(=O)c2snc(C(N)=O)c2N)c2ccccc2C)cc1OC (stereo unspecified) | n | n | n | n | u | n
Cc1ccc(C)c(N2CCN(C(=O)Cn3cnc4sc(C)c(S(=O)(=O)N5CCN(c6ncccn6)CC5)c4c3=O)CC2)c1 | n | 18.4µM | x | x | 9.2µM | u
SMILES | KB-3-1 tox | DT40 TDP1 CPT | HT1080 IDH1KD tx | HT1080NT lethal | TDP1 cell noCPT | KB-V1 MDR tox
Cc1ccc(C(=O)C=CNNC(=O)c2ccccc2)cc1 | n | u | n | n | u | u
Cc1cc(OCCSc2nnc(-c3cccs3)n2C)ccc1Cl | n | u | n | n | u | n
C#Cc1ccc(CN2CCCC(C(=O)Nc3ccccc3Oc3cccnc3)C2)cc1 (stereo unspecified) | n | u | n | n | u | n
Cc1ccc(NC(=O)Cn2c(O)c(N=NC(N)=O)c3ccccc32)cc1 | u | u | n | n | u | n
CC(=O)C1=C(O)C(=O)N(c2ccc(Br)cn2)C1c1ccc(F)cc1 (stereo unspecified) | n | n | n | u | n | u
CCc1ccccc1NC(=O)c1cc(S(=O)(=O)NCCc2ccc(OC)c(OC)c2)ccc1F | n | 21µM | x | x | 16µM | u
CN(C(=O)COC(=O)c1ccccc1NCc1ccco1)c1c(N)n(Cc2ccccc2)c(=O)[nH]c1=O | u | n | n | n | n | n
Cc1ccccc1NC(=S)NC(=O)c1cc(-c2ccccc2)nc2ccccc12 | n | u | n | n | u | n
O=C1Nc2ccc(Br)cc2/C1=C/C1CC=CCC1 (stereo unspecified) | u | 18.4µM | 20.6µM | u | u | n
CC(=O)N1c2ccc(S(=O)(=O)N3CCC(C(=O)N4CCC(C)CC4)CC3)cc2CC1C (stereo unspecified) | n | u | n | n | u | n
CC(=O)Nc1ccc2c(c1)nc(C)n2Cc1ccccc1 | n | n | n | n | n | n
CCC(C)NC(=O)C1(N2C(=O)c3ccccc3C2=O)CCCC1 (stereo unspecified) | n | n | n | n | n | n
COc1ccccc1CNC(=O)C(=O)NCCC1CCCCN1S(=O)(=O)c1ccc(C)cc1 (stereo unspecified) | n | u | n | n | u | n
CCOc1cc(CNC(=O)c2ccc3c(c2)N(C)C(=O)C2CCCCN32)cc(OCC)c1OCC (stereo unspecified) | n | u | x | x | u | n
C#CCOc1ccccc1/C=N/NC(=O)c1ccccc1OCc1ccccc1 | n | u | n | n | 20.6µM | n
COC(=O)c1ccccc1NC(=O)CSc1nc(-c2ccco2)cc(C(F)(F)F)n1 | u | 4.1µM | 3.5µM | u | 4.6µM | u
CC1c2cc3c(cc2CCN1CC(=O)Nc1ccccc1)OCCCO3 (stereo unspecified) | u | 15µM | n | n | 23µM | u
COc1cc(=O)n2c(c1C(=O)N(C)Cc1nccs1)CCN(Cc1c(F)ccc(F)c1F)CC2 | x | n | x | x | n | x
O=C(C[N+]12CN3CN(CN(C3)C1)C2)c1ccc(Cl)cc1 | n | u | x | x | u | n
